This is part of a sample that, as a whole, favours compounds with a hit. Of some 79,000 tested, about 15% had one in any assay. Calls of active or inactive are those of the source. Rule as the data show it: active = growth inhibition above about 70%; inactive = the rest.
Experiments:
[1] = NCI Yeast Anticancer Drug Screen. Data for the rad50 strain (AID 155);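 also: 0% = growth of vehicle-only cultures of the same strain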; details: S. cerevisiae rad50 strain growth inhibition; at 50.0 µM; active compounds read high
How it was run: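 Relative growth inhibition (compound vs vehicle) was measured in yeast with a defined repair-gene alteration.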

[2] = NCI Yeast Anticancer Drug Screen. Data for the mec2-1 strain (AID 157); details: S. cerevisiae mec2-1 strain, at 50.0 µM, active compounds read high
How it was run: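 Each compound was tested on mec2-1 yeast, a strain altered in DNA damage repair or cell cycle control. Growth inhibition is reported relative to vehicle.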

[3] = NCI Yeast Anticancer Drug Screen. Data for the sgs1 mgt1 strain (AID 161);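 also: 0% = growth of cultures given vehicle only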; details: S. cerevisiae sgs1 mgt1 strain, at 50.0 µM, active compounds read high
How it was run: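 Mutant yeast exposed to compound; growth scored against vehicle-only wells.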

[4] = NCI Yeast Anticancer Drug Screen. Data for the cln2 rad14 strain (AID 165);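 also: 0% = growth equal to vehicle treated cultures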; details: S. cerevisiae cln2 rad14 strain, at 50.0 µM, active compounds read high
How it was run: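 Test compounds were added to cln2 rad14 yeast cultures; inhibition of growth was then determined by comparison with vehicle treatment.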

[5] = NCI Yeast Anticancer Drug Screen. Data for the bub3 strain (AID 167); details: S. cerevisiae bub3 mutant strain, at 50.0 µM, active compounds read high
How it was run: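 Screening used yeast with an engineered genetic alteration affecting cell cycle control. Compound-exposed cultures were compared with vehicle cultures, and reduced growth was taken as inhibition.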

[6] = NCI Yeast Anticancer Drug Screen. Data for the mlh1 rad18 strain (AID 175); details: S. cerevisiae mlh1 rad18 strain growth inhibition; at 50.0 µM; active compounds read high
How it was run: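 Inhibition values reflect reduced growth of mutant yeast versus vehicle-treated controls following compound exposure; the mutations affect DNA damage repair.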

Measured: growth inhibition

Cc1ncc(CSCC(=O)O)c(N)n1
inactive: [1] 3.5% | [2] -16.1% | [3] -5.05% | [4] -9.05% | [5] -8.7% | [6] -8.55%

CC(=O)NC1=C/C(=C/COC(C)=O)OC1=O
inactive: [1] 22.6% | [2] -9.9% | [3] 11.8% | [4] -57% | [5] 5.8% | [6] 8.75%

COC(=O)CNC(=O)C1CSC(C)(C)N1C=O (configuration not stated)
inactive: [1] -5.25% | [2] -9.85% | [3] 10.2% | [4] 2.4% | [5] 47.9% | [6] -6.2%

CC(NC(CC12CC3CC(CC(C3)C1)C2)C(N)=O)c1ccccc1 (configuration not stated)
inactive: [1] -17.8% | [2] -20.8% | [3] -2.3% | [4] 14.1% | [5] 15.3% | [6] -18.4%

O=C(O)C1(O)CC(O)C(O)C(O)C1 (configuration not stated)
inactive: [1] 5.25% | [2] -7.05% | [3] -0.25% | [4] -13.8% | [5] 8.55% | [6] -0.8%

CCCC(=O)c1cc(-c2cc(C(=O)CCC)nc(N)n2)nc(N)n1
inactive: [1] 3.65% | [2] -3.4% | [3] 3.1% | [4] -15.9% | [5] -7.1% | [6] -0.4%

CCN(CC)CCCC(C)NC1CCCc2cc3c(cc21)C(=O)c1ccccc1C3=O (configuration not stated)
inactive: [1] 34% | [2] 13.8% | [3] 38.1% | [4] 14.9% | [5] -4.5% | [6] 33.1%

O/N=C(\c1ccccc1)c1ccc2ncccc2c1
inactive: [1] 37% | [2] 41.2% | [3] 27.9% | [4] 2.8% | [5] 7.45% | [6] 23.3%

O=[N+]([O-])c1ccc(N=C/C=C\Nc2ccc([N+](=O)[O-])cc2)cc1
inactive: [1] 6.8% | [2] 14.8% | [3] 11.2% | [4] -13.4% | [5] 6.85% | [6] 14.8%

CC1=NOC(=O)/C1=C/c1ccccc1C
inactive: [1] 51.2% | [2] 2.55% | [3] 27.9% | [4] 8.15% | [5] 17.4% | [6] 36.9%

O=C(Cl)c1cccc2c([N+](=O)[O-])cccc12
inactive: [1] -4.45% | [2] 2.95% | [3] -2.35% | [4] -44% | [5] -1.4% | [6] 11.8%

Cc1cccc(C)c1NC(=S)NC=C(C(N)=O)C(N)=O
inactive: [1] -26.1% | [2] -23.6% | [3] 12.7% | [4] 3.1% | [5] -14.4% | [6] 10.6%

COc1cc2oc(=O)ccc2cc1CC=C(C)C
inactive: [1] -16.1% | [2] -26.2% | [3] -4.1% | [4] -6.35% | [5] 2.95% | [6] -21.8%

CC1(C)N=C(Oc2ccccc2)n2nccc2N1
inactive: [1] -12.6% | [2] -15.6% | [3] -14.6% | [4] 2.55% | [5] -18.3% | [6] -29.6%

CC(=O)/C(=C/n1ccc(=O)[nH]c1=S)C(=O)Nc1ccc([N+](=O)[O-])cc1
inactive: [1] -18.3% | [2] -18.8% | [3] -38.2% | [4] -20.4% | [5] -2.85% | [6] -10.9%

O=[N+]([O-])c1ccc2[nH]c3nc4ncccc4nc3c2c1
inactive: [1] -3.4% | [2] 3.35% | [3] 4.7% | [4] -20.1% | [5] 0.25% | [6] 0.7%

CC(=O)OCN(C)C=O
inactive: [1] 25.9% | [2] 11.3% | [3] 18.7% | [4] 14.5% | [5] 11.1% | [6] 19.6%

O=C(Nc1ccc(Cl)cc1)Nc1nnc2nc(CC(=O)c3cccc([N+](=O)[O-])c3Cl)c(=O)[nH]n12
inactive: [1] -9.45% | [2] 11.4% | [3] 2.95% | [4] -0.4% | [5] 5.6% | [6] 9.55%

CCCCC1CCC(=O)NC1=O (configuration not stated)
inactive: [1] 4.25% | [2] 29.6% | [3] 5.8% | [4] 5.2% | [5] 14.7% | [6] 1.9%

Cc1ncc2c[n+]([O-])ccn12
inactive: [1] 6.05% | [2] 10.9% | [3] -4% | [4] -1.25% | [5] 17.4% | [6] 7.8%

COC1=CCC2=C(C1)C1(C)CCCC(C)(CO)C1CC2 (configuration not stated)
inactive: [1] 3.1% | [2] 18.5% | [3] -7.9% | [4] 3.4% | [5] 14% | [6] 58.2%

COc1ccc2cc1Oc1ccc(cc1)CC1c3cc(c(OC)cc3CCN1C)Oc1c(O)c(OC)cc3c1C(C2)N(C)CC3 (configuration not stated)
inactive: [1] 14.6% | [2] -10.4% | [3] 10.8% | [4] 16.2% | [5] 15.8% | [6] 1.95%

COc1ccc(C2OC(=N)C(=S)N2C)cc1O (configuration not stated)
inactive: [1] -5.9% | [2] -15.6% | [3] -13.2% | [4] -22.7% | [5] 2.5% | [6] -4.15%

CC(C)[C@@H](C)[C@@]1(C)C[C@@H]1[C@@H](C)[C@H]1CC[C@@H]([C@@H]2CC=C3C[C@@H](O)CC[C@]3(C)C2=O)[C@]1(C)CCO
inactive: [1] 13.9% | [2] 9.65% | [3] 19.3% | [4] -17.9% | [5] -7.35% | [6] -3.35%

Cn1c(=O)oc2cc(Br)ccc21
inactive: [1] -8.9% | [2] 0.7% | [3] -3.1% | [4] 18.9% | [5] 23% | [6] -67.8%

Cc1cc(C)c2c(=O)c3c(oc2c1)O[C@@](C)(CO)C[C@@H]3c1ccccc1
inactive: [1] 1.15% | [2] 11.2% | [3] 2.3% | [4] 6.05% | [5] 12% | [6] 5.2%

COc1ccc2c(c1)C(=O)CC(C(N)=O)C2 (configuration not stated)
inactive: [1] 20.6% | [2] 2.85% | [3] -29.9% | [4] 3.6% | [5] -13.7% | [6] -32%

CC1(C)C(=O)N=C(N)N1C(=O)OCc1ccccc1
inactive: [1] -11.9% | [2] -4.45% | [3] -6.6% | [4] 13.8% | [5] -10% | [6] -17.5%

COC(=O)c1ccc(C(=O)c2ccc(OC)cc2OC)cc1
inactive: [1] -0.1% | [2] -4.05% | [3] -0.85% | [4] -58.8% | [5] 4.15% | [6] -17.4%

O=C1OC(=O)C2C3C=CC(C3)C12 (configuration not stated)
inactive: [1] 17.2% | [2] -5.35% | [3] 23.1% | [4] -20.4% | [5] -1.45% | [6] 21.4%

Cc1cc[n+]2c(c1)-c1cc(C)cc[n+]1CC2
inactive: [1] 26.7% | [2] 1.15% | [3] 14.3% | [4] -10.8% | [5] 0.6% | [6] 6.3%

Cn1c2ccccc2c(=S)c2cc(NC(=O)CCCCC(=O)Nc3ccc4c(c3)c(=S)c3ccccc3n4C)ccc21
inactive: [1] 32.2% | [2] 22.9% | [3] 22.4% | [4] 23.5% | [5] -4.1% | [6] 23.9%

ClC(Cl)(Cl)C(Cl)(Cl)C(Cl)(Cl)Cl
inactive: [1] 42.1% | [2] 14.8% | [3] 16% | [4] -19.4% | [5] 6.75% | [6] 24.3%

COc1ccc2c(c1)c(CC(=O)O)c(Br)n2Cc1ccccc1
inactive: [1] 27.9% | [2] 33.4% | [3] 12% | [4] 21.4% | [5] 20.1%
active: [6] 77.7%

CC(C)NC1(C#N)CCN(Cc2ccccc2)CC1
inactive: [1] -29.8% | [2] -45.1% | [3] -41.4% | [4] 10.2% | [5] -29.1% | [6] -37.5%

CN(c1ccccc1)c1cc2nc3ccccc3nc2cc1O
inactive: [1] 15.3% | [2] 17.4% | [3] 4.3% | [4] 14.3% | [5] 2% | [6] -1.6%

COc1cc(CC/C(C)=N/O)ccc1OCc1ccccc1
inactive: [1] -13.1% | [2] -21.2% | [3] 0.7% | [4] -39.6% | [5] 9.65% | [6] -22.8%

CCOC(=O)c1nc2ccccc2c(=O)n1NC(=S)Nc1ccc(Cl)cc1
inactive: [1] -40.4% | [2] 5.95% | [3] -1.2% | [4] 8.8% | [5] -4.15% | [6] -15%

Cc1ccc(N)c(C#N)c1
inactive: [1] -11.8% | [2] 11.7% | [3] -5.7% | [4] 1% | [5] -5% | [6] 4.65%

COc1cc(-c2ccc(Br)[nH]2)[nH]c1C=NCC(C)C
inactive: [5] 69%
active: [1] 78.5% | [2] 78.5% | [3] 78.8% | [4] 78.2% | [6] 86.7%

CCOC(=O)C(O)(NC(=O)Nc1ccc(F)cc1)C(F)(F)F (configuration not stated)
inactive: [1] -22.4% | [2] -22.3% | [3] -72.9% | [4] -35.9% | [5] -37.3% | [6] -60.9%

CCOC(=O)c1ccc(Nc2cnc3ccc(C(F)(F)F)cc3n2)cc1
inactive: [1] 14.4% | [2] -2.35% | [3] 24.9% | [4] 14.9% | [5] 30.9% | [6] -32.8%

From PubChem BioAssay (NCI)
